ERAP1 inh – human ERAP1 aminopeptidase inhibitors, primary screen, biochemical, single point, plate reader; Endoplasmic reticulum aminopeptidase 1 (Homo sapiens), Q9NZ08; recombinant ERAP1, Leu-AMC fluorescence, 60 min; inhibition, % at 10.7 µM; actives 0.15% (n = 340,000); AID 652197, 2013;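 active = mean replicate inhibition of at least 30%, or all replicates individually reaching that 30% level; inactive = mean below 30% and not every replicate reaching it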;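 also: 0% = neutral control wells and 100% = L-leucinethiol positive control wells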
HDAC3 inhib – HDAC3 deacetylase inhibitors, primary screen, biochemical, fluorescence, cell-free homogeneous; Histone deacetylase 3 (Homo sapiens), O15379; recombinant HDAC3, fluorogenic peptide/trypsin coupled; inhibition, % at 8.3 µM; actives 0.15% (n = 320,000); in the data active = inhibition above about 26%, passing the limit was not always enough
Target sequence (O15379 whole entry, looked up): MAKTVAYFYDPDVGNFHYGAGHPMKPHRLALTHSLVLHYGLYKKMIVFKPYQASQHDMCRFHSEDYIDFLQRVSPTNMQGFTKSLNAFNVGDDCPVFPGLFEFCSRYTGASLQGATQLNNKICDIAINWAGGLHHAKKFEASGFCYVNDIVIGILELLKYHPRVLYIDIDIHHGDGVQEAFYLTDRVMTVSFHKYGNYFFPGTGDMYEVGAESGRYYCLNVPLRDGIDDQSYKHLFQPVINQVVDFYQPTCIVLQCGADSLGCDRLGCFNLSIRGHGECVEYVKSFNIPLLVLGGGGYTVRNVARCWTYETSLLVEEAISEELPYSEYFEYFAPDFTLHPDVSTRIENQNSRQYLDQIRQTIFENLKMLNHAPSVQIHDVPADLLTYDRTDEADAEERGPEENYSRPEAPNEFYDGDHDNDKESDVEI
SIRT5 inh – SIRT5 desuccinylase inhibitors, primary screen, biochemical, fluorescence imaging, single point, set 5; NAD-dependent protein deacylase sirtuin-5, mitochondrial (Homo sapiens), Q9NXA8; Purified SirT5, succinyl-peptide AMC, trypsin-coupled fluorescence; AID 652115, 2013; actives 1.1% (n = 330,000); inhibition, % at 15 µM; in the data active = inhibition above about 15%
ERp5 block – inhibitors of ERp5-driven insulin aggregation, primary screen, biochemical, turbidity, absorbance 650 nm, single point; Protein disulfide-isomerase A6 (Homo sapiens), Q15084; 90 min; inhibition, % at 9.99 µM; actives 0.05% (n = 350,000); AID 651711, 2012;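 active = mean replicate inhibition above about 25%, with every replicate also reaching it, limit read from the data, passing the limit was not always enough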
PDI turbidity – inhibitors of human PDI, primary screen, biochemical, turbidity, single point, plate reader | PDI insulin aggregation turbidity, A650, 90 min | actives 0.052% (n = 350,000) | inhibition, % at 10 µM | AID 588391, 2011 | Protein disulfide-isomerase (Homo sapiens), P07237;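 active = mean inhibition across replicates of 30% or more, whatever share of single replicates reach that level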
An asterisk follows results filed as active; ? = inconclusive; . = no result shown. Only a selection was taken, and hits are over-represented in it overall.

SMILES	ERAP1 inh	HDAC3 inhib	SIRT5 inh	ERp5 block	PDI turbidity
C[C@H](CO)N1C[C@H](C)[C@@H](CN(C)C(=O)c2ccccn2)Oc2cc(C#Cc3ccccc3)ccc2S1(=O)=O	3	.	1	2	.
COc1cc2[nH]c(=O)n(CCCC(=O)N3CC=C(c4ccccc4)CC3)c(=O)c2cc1OC	.	-1	.	.	-3
CO[C@@H]1CN(C)C(=O)c2ccc(NC(=O)c3ccccc3)cc2OC[C@@H](C)N(C(C)=O)C[C@H]1C	-2	.	-3	-6	.
C[C@@H]1CN([C@@H](C)CO)C(=O)c2cccc(NC(=O)Nc3ccc(C(F)(F)F)cc3)c2O[C@@H]1CN(C)Cc1ccc(-c2ccccc2)cc1	4	.	2	6	.
O=C(C[C@H]1CC[C@H]2[C@@H](COC[C@@H](O)CN2Cc2cc(F)ccc2F)O1)N1CCc2ccccc2C1	3	.	-2	3	.
C[C@@H]1CN([C@@H](C)CO)C(=O)c2cccc(NC(=O)Nc3ccccc3)c2O[C@@H]1CN(C)CC1CCCCC1	0	.	9	-4	.
O=C(OC(c1ccc(NS(=O)(=O)c2ccccc2)cc1)(C(F)(F)F)C(F)(F)F)c1ccccc1	-1	34*	0	-4	-9
CCOC(=O)C1CCN(C(=O)C2CCC(=O)N(Cc3cccc(C(F)(F)F)c3)C2)CC1 (stereo not drawn)	3	-2	-6	2	1
COc1ccccc1C#Cc1ccc2c(c1)O[C@@H](CN(C)C)[C@H](C)CN([C@@H](C)CO)S2(=O)=O	-1	.	-18	9	.
CCC(C)c1c(O)nc(SCC(=O)c2ccccc2)[nH]c1=O (stereo not drawn)	.	33*	.	.	1
O=C(OCCc1cc2ccccc2c(=O)o1)c1ccc(F)cc1	1	4	33*	-2	3
C[C@@H]1CN([C@H](C)CO)C(=O)CCCn2cc(nn2)CO[C@@H]1CN(C)S(=O)(=O)c1ccc(F)cc1	2	.	0	-1	.
C[C@@H]1CN([C@@H](C)CO)C(=O)c2cc(NS(=O)(=O)c3cn(C)cn3)ccc2O[C@@H]1CN(C)Cc1ccc2c(c1)OCO2	1	.	-3	-7	.
O=C(Nc1ncc(S(=O)(=O)c2ccc([N+](=O)[O-])cc2)s1)c1ccccc1F	-2	.	22*	19	-6
NC(=O)NC(=O)CN1C(=O)NC(c2ccccc2)(c2ccccc2)C1=O	1	2	-3	2	-5
O=C(NC[C@H]1CC[C@H]2[C@H](CN2Cc2nccs2)O1)C1CCC1	2	.	4	-3	.
Cn1nnnc1Sc1ccc([N+](=O)[O-])cc1Cl	1	5	17*	7	8
Cc1ccc(C)c(N2CCN(C(=O)c3cc4ccccc4oc3=O)CC2)c1	2	7	6	-6	.
CN1c2ccc(-c3ccccc3F)cc2[C@@H]2[C@@H](CCN2C(=O)NC2CCCCC2)[C@H]1CO	2	.	-6	0	.
Cc1ccc2c(c1)c1c3n2CCN(C(=O)CCl)C3CCC1 (stereo not drawn)	0	7	-6	3	59*
C[C@@H]1CCCCO[C@@H](CN(C)C(=O)CCC(F)(F)F)[C@H](C)CN([C@@H](C)CO)C(=O)c2cc(NS(=O)(=O)c3ccc(Cl)cc3)ccc2O1	0	.	13	64*	.
COc1cccc(CNC(=O)C[C@@H]2C=C[C@@H](NC(=O)C3CC3)[C@@H](CO)O2)c1	-1	.	0	0	.
O=c1nccc(N/N=C/c2ccccc2)[nH]1	-1	-8	24*	3	-3
C[C@H](CO)N1C[C@H](C)[C@@H](CN(C)C(=O)Cc2ccccc2)OCc2ccccc2-c2c(n(C)c3ccccc23)C1=O	-2	.	18*	9	.
COc1ccc(OC)c(C2CC(=O)N3CN(c4ccccc4)CSC3=C2C#N)c1 (stereo not drawn)	2	54*	-2	1	.
SMILES	ERAP1 inh	HDAC3 inhib	SIRT5 inh	ERp5 block	PDI turbidity
C[C@H]1CN([C@@H](C)CO)S(=O)(=O)c2ccc(C#CC3CC3)cc2O[C@H]1CN(C)S(C)(=O)=O	1	.	-4	-1	.
CC[n+]1ccccc1/C=C1\Sc2ccc(C)cc2N1C	74*	8	0	4	15
COc1ccc(NC(=O)Nc2ccc3c(c2)C(=O)N([C@H](C)CO)C[C@H](C)[C@@H](CN(C)S(=O)(=O)c2cccs2)OCCCC[C@@H](C)O3)cc1	3	.	19*	1	.
O=C(CCl)Nc1nc(-c2ccco2)c(-c2ccco2)s1	3	5	0	8	62*
O=C(Cn1cnc2ccccc2c1=O)Nc1ccc(S(=O)(=O)N2CCOCC2)cc1	-3	4	-1	2	2
O=C1NN(c2ccccc2)C(=O)/C1=C/c1ccc(-c2ccc(C(=O)O)cc2)o1	3	4	24*	-1	6
COc1ccc(/C=C2\CN(Cc3ccccc3)C/C(=C\c3ccc(OC)c(O)c3)C2=O)cc1O	1	-6	-3	0	54*
CCCOc1ccc(N2C(=O)CC(N(CCc3ccc(OC)cc3)C(=O)/C=C/C(=O)O)C2=O)cc1 (stereo not drawn)	-1	-1	42*	7	-3
O=C(NCCS(=O)(=O)NC1CCCCC1)c1ccccc1	-6	0	-4	4	9
CN(C)S(=O)(=O)c1ccc(C(=O)NCC[N+]2(C)CCCCCC2)o1	41*	3	-2	0	0
Cc1noc(C)c1NC(=O)Nc1ccc2c(c1)C(=O)N([C@@H](C)CO)C[C@H](C)[C@H](CN(C)C(=O)Nc1ccc(C(F)(F)F)cc1)OCCCC[C@H](C)O2	1	.	1	-4	.
O=C(O)CN1C(=O)/C(=C2\SC(=S)N(C(Cc3ccccc3)C(=O)O)C2=O)c2ccccc21 (stereo not drawn)	10	12	17*	0	0
CCOC(=O)CSc1n[nH]c(NC(=O)c2ccccc2)n1	-2	?	-4	-1	-4
COc1ccccc1CNC(=O)C1CCC(CNS(=O)(=O)c2ccc(C)cc2)CC1 (stereo not drawn)	2	0	-3	8	15
CC(=O)Nc1ccc(S(=O)(=O)Nc2ccc(-n3cnnn3)cc2)cc1	1	-4	23*	-3	4
Cc1cccc(NC(=O)CSc2nnc(-c3n[nH]c4ccccc34)o2)c1	7	-8	16*	9	-5
Cc1ccc(C2CC(=O)C=C(NCC(C)C)C2)cc1 (stereo not drawn)	14	2	15*	8	-1
O=C(O)CCNC(=O)c1ccc(NC(=O)C(c2ccccc2)c2ccccc2)cc1	0	2	57*	4	4
